Test results published in publication PMC5540273 (PLoS ONE, 2017).

Tests used:
Conditions in all cases: concentration: 1 μM,replicates: in singlicate; n = 1
PIP5K1A = system: PIP5K1A
PIP5K1C = system: PIP5K1C
PIP5K2B = system: PIP5K2B
PIP5K2C = system: T1, PIP5K2C
T1 construct: gene PIP4K2C

PKAC-alpha = system: T2, PKAC-alpha
T2 construct: gene PRKACA

PKAC-beta = system: T3, PKAC-beta
T3 construct: gene PRKACB

PKMYT1 = system: PKMYT1
PKN1 = system: PKN1
PKN2 = system: PKN2
PLK1 = system: PLK1
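Note: KINOMEscan kinase panel screen.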

Row | SMILES | %Inh (PIP5K1A) | %Inh (PIP5K1C) | %Inh (PIP5K2B) | %Inh (PIP5K2C) | %Inh (PKAC-alpha) | %Inh (PKAC-beta) | %Inh (PKMYT1) | %Inh (PKN1) | %Inh (PKN2) | %Inh (PLK1)
1 | CNC(=O)c1ccccc1Sc1ccc2c(/C=C/c3ccccn3)n[nH]c2c1 | 12% | 0% | 12% | 0% | 0% | 0% | 100% | 0% | 0% | 0%
2 | CCN(CC)CCOc1ccc(Nc2ncc3cc(-c4c(Cl)cccc4Cl)c(=O)n(C)c3n2)cc1 [SB-601273] | 72% | 82% | 16% | 90.7% | 26% | 0% | 98.6% | 57% | 6% | 26%
3 | Cc1ccc(-n2nc(C(C)(C)C)cc2NC(=O)Nc2ccc(OCCN3CCOCC3)c3ccccc23)cc1 [GW839464] | 0% | 37% | 23% | 19% | 0% | 34% | 21% | 100% | 0% | 24%
4 | NC(=O)c1cc(-c2ccccc2)cc2c(C3CCNCC3)c[nH]c12 [GSK301362] | 0% | 33% | 14% | 75% | 0% | 11% | 17% | 50% | 0% | 10%
5 | CCn1c(-c2nonc2N)nc2c(C#CC(C)(C)O)nc(OCCN)cc21.Cl.Cl [GSK902056] | 1% | 86% | 9% | 13% | 67% | 81% | 8% | 8% | 0% | 0%
6 | Cc1cc(C(=O)Nc2ccc(Oc3ccc4nc(NC(=O)C5CC5)cn4n3)cc2)nn1-c1ccccc1 | 3% | 27% | 50% | 22% | 0% | 21% | 0% | 0% | 11% | 0%
7 | O=C(NCCCN1CCOC1=O)c1cnc(NCc2cc(Cl)ccc2Cl)nc1NC1CCCC1 | 0% | 39% | 0% | 7% | 4% | 6% | 27% | 0% | 10% | 0%
8 | CC(C)Nc1cc(-c2ccc3c(N)n[nH]c3c2)nc(N)n1 [GSK2221681] | 56% | 28% | 32% | 0% | 0% | 0% | 0% | 29% | 0% | 0%
9 | Nc1nc(Nc2ccccc2)cc(-c2ccc3c(N)n[nH]c3c2)n1 [GSK2225749] | 46% | 82% | 38% | 61% | 0% | 0% | 0% | 50% | 0% | 0%
10 | Cc1cc2cn[nH]c2cc1-c1cccc2c(N)c(C(N)=O)nnc12 | 16% | 0% | 0% | 10% | 1% | 0% | 0% | 0% | 0% | 15%
11 | COc1ccc(C[C@@H](CN)NC(=O)c2cc(Br)c(-c3ccnc4[nH]ccc34)s2)cc1.Cl.Cl [GSK1389063] | 46% | 30% | 64% | 59% | 99.7% | 99.7% | 0% | 95.8% | 90% | 0%
12 | Cc1occc1-c1nc(N)c(OC[C@@H](N)Cc2c[nH]c3ccccc23)cc1-c1cc2c(C)n[nH]c2cn1 [GSK1660450] | 65% | 42% | 11% | 0% | 99.9% | 99.3% | 24% | 63% | 22% | 57%
13 | CN(C)CCOc1ccc(-c2cc(-c3c[nH]nc3-c3ccccn3)ccn2)cc1 [GW835314] | 0% | 16% | 26% | 8% | 10% | 0% | 0% | 100% | 3% | 42%
14 | CCN(CC)CCCCNc1ncc2cc(-c3c(Cl)cccc3Cl)c(NC(=O)NC(C)(C)C)nc2n1 | 0% | 0% | 0% | 3% | 11% | 0% | 0% | 0% | 4% | 0%
15 | C[C@H]1Oc2cc(cnc2N)-c2c(nn(C)c2C#N)CN(C)C(=O)c2ccc(F)cc21 | 0% | 44% | 0% | 0% | 18% | 0% | 33% | 12% | 0% | 0%
16 | Cl.Cl.Nc1nc(-c2ccc3c(N)n[nH]c3c2)cc(N2CCCC(NC(=O)c3ccccc3)C2)n1 (stereo not shown) [GSK2286775] | 56% | 55% | 38% | 25% | 0% | 0% | 5% | 41% | 0% | 0%
17 | Cl.Cl.NC[C@H](Cc1ccc(C(F)(F)F)cc1)NC(=O)c1cc(Br)c(-c2ccnc3[nH]ccc23)s1 [GSK1487252] | 0% | 22% | 39% | 3% | 99.4% | 98.8% | 10% | 12% | 79% | 0%
18 | O=C(NCCNc1ccnc(NCc2ccc(F)cc2)n1)c1cc2ccccc2s1 [GSK1379944] | 0% | 100% | 20% | 12% | 7% | 14% | 74% | 0% | 0% | 0%
19 | Cc1n[nH]c2ccc(-c3cc(OC[C@@H](N)Cc4ccccc4)cnc3-c3ccoc3)cc12.O=C(O)C(F)(F)F.O=C(O)C(F)(F)F [GSK507358] | 0% | 38% | 41% | 31% | 98.9% | 98% | 0% | 33% | 9% | 3%
20 | CC(C)N1C(=O)Cc2cc(Nc3ncc(C(F)(F)F)c(NCc4cccc(S(C)(=O)=O)c4)n3)ccc21 | 34% | 0% | 57% | 52% | 0% | 0% | 15% | 24% | 7% | 28%
21 | Cl.Cl.NC[C@H](CC1CCCCC1)NC(=O)c1cc(Br)c(-c2ccnc3[nH]ccc23)s1 [GSK1581427] | 63% | 35% | 89% | 36% | 99.5% | 99.6% | 0% | 31% | 82% | 0%
22 | C[C@@H]1CCN(C(=O)CC#N)C[C@@H]1N(C)c1ncnc2[nH]ccc12 | 0% | 0% | 0% | 0% | 0% | 0% | 20% | – | – | 0%
23 | Cl.Oc1cc(-c2nc(-c3ccccc3)[nH]c2-c2ccncc2)ccc1Cl [SB-386023] | 30% | 0% | 16% | 0% | 5% | 1% | 0% | 0% | 33% | 1%
24 | Cc1ccc2c(-c3ccncc3)c(-c3ccc(F)cc3)nn2c1.Cl [GW461484] | 24% | 24% | 31% | 10% | 18% | 22% | 0% | 0% | 8% | 0%
25 | C[C@@H](Oc1cc(-c2cnn(C3CCNCC3)c2)cnc1N)c1c(Cl)ccc(F)c1Cl | 0% | 0% | 79% | 0% | 0% | 0% | 0% | 2% | 0% | 0%
26 | C=CC(=O)Nc1cc2c(Nc3ccc(F)c(Cl)c3)ncnc2cc1OCCCN1CCOCC1 [GW781483] | 18% | 0% | 0% | 27% | 11% | 10% | 20% | 18% | 0% | 0%
27 | CN(C)CC(O)COc1ccc(Nc2nccc(-c3cnn4nc(N5CCOCC5)ccc34)n2)cc1 (stereo not shown) [GW767488] | 37% | 24% | 77% | 82% | 0% | 0% | 9% | 13% | 38% | 37%
